Reference: PubChem BioAssay AID1259422 (The Scripps Research Institute Molecular Screening Center, 2018)
Screen size: about 640,000 compounds; about 9,300 (1.5%) were called active. For the sample, actives were picked, then their nearest neighbours and some compounds at random. Unmarked numbers belong to inactive results. No stated cut-off is given here; in the data, active means inhibition above about 32%; inactive means the rest.

Assay: TEAD-YAP interaction inhibition, primary screen, TEAD-YAP interaction inhibitor project, luminescence, HEK-TIYL cells (AID 1259422);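 further: 0% = median of test compound wells and 100% = reference inhibitor wells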
Details: TEAD-Gal4/YAP UAS-luciferase luminescence, at 9.12 µM, stronger effect = higher value
In the case of `CC(C)NC(=O)Cn1nc2n(CC(=O)NC3CCCCC3C)c3ccccc3n2c1=O` (stereo not given), the inhibition is reported as 1.58%. Work on `CC(C)C[C@@H]1NC(=O)[C@@H]2C[C@H](NC(=O)Nc3ccccc3)CN2C1=O` yielded an inhibition of 3.71%. With `Cc1cccc(Oc2ccc(NC(=O)c3cc(-c4ccccc4)nc4ccc(C)cc34)cc2)c1` the inhibition was -0.69%. Molecule `CCOc1ccc(C(=O)NCC(=O)OCC#N)cc1` has an inhibition of 0.54%. `Cc1ccc(NC(=O)CN2CCN(c3ccc(Cl)cc3)CC2)cc1Br` showed an inhibition of -5.18%. For `CC(=O)Nc1ccc(Nc2nc(N3CCC(N4CCOCC4)CC3)nc3c2ncn3-c2ccccc2)cc1`, the inhibition was 5.05%. For `CCOC(=O)N1CCN(C(=O)CN2N=C(c3ccc(OC)cc3)CCC2=O)CC1`, the inhibition was -0.51%. For `O=C(Nc1ccc2oc(-c3ccc(F)cc3)nc2c1)c1ccc([N+](=O)[O-])cc1`, the inhibition was 11.2%. `CC(=O)Nc1ccc(NC(=O)c2sc3nc4c(cc3c2N)CCCCCC4)cc1` gave an inhibition of -8.57%. With `COc1ccccc1-n1cnc2cc(NC(=O)c3ccccc3)ccc21` the inhibition was 38% (active). `CCOC(=O)c1sc2nc(C)nc(OCc3ccccc3C)c2c1C` showed an inhibition of -7.17%. `COCCNCC(=O)Nc1cccc2ccccc12` gave an inhibition of 8.26%. In the case of `O=C(NC1CCN(Cc2ccccc2)CC1)c1cccc(Nc2nccc3ccccc23)c1`, the inhibition is reported as 2.07%. Work on `CCN(Cc1ccccc1)Cc1ccc([N+](=O)[O-])cc1` yielded an inhibition of 10.2%. `O=C(NC1CC1)c1cccc(N2CCc3ccccc3C2)n1` showed an inhibition of -13.8%. In the case of `NS(=O)(=O)c1cccc(N=C2C(=O)Nc3ccc([N+](=O)[O-])cc32)c1`, the inhibition is reported as -2.91%. Molecule `CC(C)N(C)C1CCN(S(=O)(=O)c2cccc([N+](=O)[O-])c2)CC1` has an inhibition of -1.4%. `Cc1ccc(OCC(=O)Nc2nc(-c3ccccc3)cs2)c(Br)c1` showed an inhibition of 5.91%. With `CCCn1nnnc1NC(=S)NC(=O)c1cc2ccccc2o1` the inhibition was 35.9% (active). In the case of `O=C1C2C3C=CC(C3)C2C(=O)N1c1ccc(Oc2ccc(Br)cc2)cc1` (stereo not given), the inhibition is reported as -3.86%. `COC(=O)CNC(=O)CC1C(=O)NCCN1Cc1ccc(F)cc1` (stereo not given) gave an inhibition of -2%. `COc1ccc(/C=N/Nc2ncnc3nc[nH]c23)cc1OC` gave an inhibition of -5.99%. For `COc1ccc(CCNc2nc(N3CCCC3CO)nc3c2ncn3-c2ccsc2)cc1` (stereo not given), the inhibition was 53.3% (active). `Cc1ccc(-c2nc(-c3ccccc3Cl)no2)cc1` gave an inhibition of -58.6%. For `COc1ccc(N2CC(CNC(=O)c3cccs3)CC2=O)cc1` (stereo not given), the inhibition was 6.17%. With `Brc1cccc(-c2cnc3ccc(NC4CCOCC4)nn23)c1` the inhibition was 29.9%. Work on `CCCCN(CC)CCNC(=O)CCNC(=O)Cn1cnc2sc3c(c2c1=O)CCCC3` yielded an inhibition of -4.71%. Molecule `CCNc1nc(NCCCN2CCCC2=O)c2ncn(-c3ccccc3)c2n1` has an inhibition of 4.42%. In the case of `Cc1ccccc1CCNCc1ccc(C(=O)O)s1`, the inhibition is reported as -4.88%. With `CCOc1ccc(/C=N/NC(=O)c2cc(-c3cccs3)[nH]n2)cc1` the inhibition was -4.12%. For `CC12CCC(C(=O)N(NC(=O)c3ccccc3O)C1=O)C2(C)C` (stereo not given), the inhibition was 74.3% (active). With `CCc1cc2c(C)cc(=O)oc2cc1OCC(=O)NCc1ccco1` the inhibition was 42.8% (active). In the case of `O=C(Nc1ccc(Cl)c(S(=O)(=O)c2ccc(Cl)cc2)c1)c1cc(Br)cc(Br)c1O`, the inhibition is reported as -6.46%. In the case of `CCc1ccc(NC(=O)CSC2=C(C#N)C(c3ccco3)C(C(=O)Nc3ccc(Cl)cc3)=C(C)N2)cc1` (stereo not given), the inhibition is reported as 26.3%. `COC(=O)c1c(NC(=O)c2cc3ccccc3oc2=O)sc2c1CCCC2` gave an inhibition of -7.92%. With `COc1cc(C(=O)N/N=C/c2c(Cl)[nH]c(=O)n2-c2ccccc2)cc(OC)c1OC` the inhibition was 72.6% (active). For `O=C(Cc1cccc(Cl)c1)NCc1ccccc1`, the inhibition was -42.3%. In the case of `c1ccc(-c2ncn[nH]2)c(Nc2ccnc(Nc3ccc(N4CCOCC4)cc3)c2)c1`, the inhibition is reported as 44% (active). `N#CC(C#N)=Cc1ccc(N2CCN(Cc3ccccc3)CC2)c([N+](=O)[O-])c1` showed an inhibition of 4.11%. `COc1cccc(N2C(=O)C3C4C=CC(C5CC45)C3C2=O)c1` (stereo not given) showed an inhibition of -3.66%. For `O=C(NNS(=O)(=O)c1cccc(Cl)c1Cl)C12CC3CC(CC(C3)C1)C2`, the inhibition was -2.41%. `O=C(c1cc(-c2ccc(Cl)cc2)nc2ccccc12)N1CCN(c2ccc([N+](=O)[O-])cc2)CC1` gave an inhibition of 3.06%. Molecule `O=C1OC(c2ccccc2Cl)=N/C1=C\c1ccco1` has an inhibition of 4.9%. With `O=C(Nc1cccc2ncccc12)c1sc2ccccc2c1Cl` the inhibition was -3.37%. `COc1cccc(C(=O)NC2(C(F)(F)F)NC(=O)N(c3ccccc3)C2=O)c1` (stereo not given) showed an inhibition of 8.83%. `Cc1nc(N)sc1-c1csc(Nc2ccc(O)cc2)n1` gave an inhibition of 2.78%. For `CONC(=O)c1ccc(C(=O)c2cc(OC)ccc2OC)cc1`, the inhibition was 35.8% (active). `Cc1ccc(C2SCC(=O)N2c2ccccc2)cc1` (stereo not given) gave an inhibition of -20.1%. With `Cc1cccc2c(N)c3c(nc12)CCCC3` the inhibition was -0.9%. For `COc1ccc2c(c1OC)C(=O)N(c1ncn[nH]1)C2`, the inhibition was 3.4%. For `CC(C)[C@@H](CO)Nc1ccc2ncc(-c3ccccc3F)n2n1`, the inhibition was 57.3% (active). In the case of `C=C(C)CONC(=O)c1cnc2scc(C(C)(C)C)n2c1=O`, the inhibition is reported as -7.08%. With `Nc1cc(Oc2ccc3ccccc3c2)c(Cl)cc1[N+](=O)[O-]` the inhibition was 2.07%. For `CC(=O)Nc1ccc(NC(=O)c2cc3nc(C)ccc3o2)cc1`, the inhibition was 6.06%. `Cc1ccc(C(=O)COC(=O)c2ccc(-n3cnnn3)cc2)cc1` showed an inhibition of 11.7%. With `c1ccc(Oc2ccc(-c3cnn4c(NCCCN5CCOCC5)ccnc34)cc2)cc1` the inhibition was 42% (active). In the case of `COc1ccc(C(=O)C[n+]2ccc(N)c(C)c2C)cc1`, the inhibition is reported as 33% (active). With `O=C(O)CCCCCN1C(=O)/C(=C/c2ccc3c(c2)OCO3)SC1=S` the inhibition was 43.9% (active). With `Cc1ccc(Nc2nc(-c3ccccc3Cl)nc3ccccc23)cc1Cl` the inhibition was 9.51%. In the case of `CCc1ccc(CC(=O)N2CC(=O)Nc3ccccc32)cc1`, the inhibition is reported as 49.8% (active).
